Reference: PubChem BioAssay (Tox21)
Inconclusive results are not listed. Entries that show only a call come without a potency. Activity calls are given as the source filed them. Unless noted, calls come from the whole dose curve; as a rule, active = well fitted curve in the direction sought with a large enough effect in the repeat runs; inconclusive = weak or mixed curves; inactive = no such curve, though single readings can be large; an effect the other way counts as inactive or inconclusive.

experiment: qHTS assay to identify small molecule antagonists of the progesterone receptor (PR) signaling pathway - cell viability counter screen (AID 1346798); conditions: PR-UAS-bla HEK293T viability, CellTiter-Glo luminescence, 16 h; series mostly up to 92.4 µM; note: nearly all actives have a fitted effect of over 50% in size
How it was run: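 Following a 4 hr attachment, PR-UAS-bla HEK293T cells in charcoal-stripped FBS medium were exposed to compounds with R5020 for 16 hr; CellTiter-Glo was added and luminescence read after 30 min at room temperature.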

Row | SMILES | Potency
1 | COC(=O)CCCCCCCCC(=O)OC | inactive
2 | C[N+](C)(C)CC[N+]1(C)Cc2c(Cl)c(Cl)c(Cl)c(Cl)c2C1 | inactive
3 | COC(C(=O)O)c1ccccc1 (stereo unspecified) | inactive
4 | CCC(C)OC(=O)N1CCCCC1CCO (stereo unspecified) | inactive
5 | CC(C=O)Cc1ccc(C(C)C)cc1 (stereo unspecified) | inactive
6 | CC(C)CCCC(C)CCCC(C)CCCCC(C)CCCC(C)CCCC(C)C (stereo unspecified) | inactive
7 | NC(=O)CCCCC1CCSS1 (stereo unspecified) | inactive
8 | CC(C)[C@H](N)C(=O)OCCOCn1cnc2c(=O)[nH]c(N)nc21 | inactive
9 | c1ccc(CCCc2ccccn2)cc1 | inactive
10 | CCC(C(=O)NC(N)=O)c1ccccc1 (stereo unspecified) | inactive
11 | O=C1CC2(CCCC2)CC(=O)N1 | inactive
12 | CC(C)c1cccc(O)c1 | inactive
13 | O=C(CCOCCOCCOCCOCCC(=O)Nc1c(I)cc(I)c(C(=O)O)c1I)Nc1c(I)cc(I)c(C(=O)O)c1I | inactive
14 | NC(CS)C(=O)O (stereo unspecified) | inactive
15 | CCCCCCCCCCCCI | inactive
16 | Cc1ccc(N)cc1[N+](=O)[O-] | inactive
17 | CC(C)(C)OC(=O)N1C[C@@H](F)C[C@H]1C(=O)O | inactive
18 | Cn1cnc2c(=O)[nH]c(N)nc21 | inactive
19 | Nc1ccn(C2CO[C@H](CO)O2)c(=O)n1 (stereo partly specified) | inactive

Row | SMILES | Potency
20 | COCCOC(=O)CC#N | inactive
21 | CNc1ncnc2nc[nH]c12 | inactive
22 | CCN(CC)S(=O)(=O)c1ccc(C(=O)O)cc1 | inactive
23 | C=CC(=O)OCCCCCC | inactive
24 | CCN(CC)C(=O)c1ccc(O)c(OC)c1 | inactive
25 | c1ccc2cnncc2c1 | inactive
26 | COc1ccc(COC=O)cc1 | inactive
27 | CCCCCCCCN(C)CCCCCCCC | inactive
28 | CC(C)N1C(=O)c2ccccc2C1=O | inactive
29 | Fc1ccccc1-c1ccccc1 | inactive
30 | NC(N)=NS(=O)(=O)c1ccc(N)cc1 | inactive
31 | O=C(O)c1ccccc1-c1ccc(C(F)(F)F)cc1 | inactive
32 | CCCC(C)CO (stereo unspecified) | inactive
33 | CCC(=O)Nc1cccc(N)c1 | inactive
34 | CN(C)N=Nc1ccccc1 | inactive
35 | CC(C)(O)Cc1ccccc1 | inactive
36 | COc1cc(O)cc(O)c1 | inactive
37 | COc1cccc(Br)c1 | inactive

experiment: qHTS assay to identify small molecule agonists of the progesterone receptor (PR) signaling pathway - cell viability counter screen (AID 1346799; calls by dose curve; note: nearly all actives have a fitted effect of over 45% in size); conditions: PR-UAS-bla HEK293T viability, CellTiter-Glo luminescence, 16 h; series mostly up to 92.4 µM
How it was run: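 Here, 3,000 PR-UAS-bla HEK293T cells per well were treated with compounds for 16 hr after a 6 hr preincubation at 37C and 5% CO2; cell viability is the CellTiter-Glo luminescence signal.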

Row | SMILES | Potency
38 | COC(=O)CCCCCCCCC(=O)OC | inactive
39 | C[N+](C)(C)CC[N+]1(C)Cc2c(Cl)c(Cl)c(Cl)c(Cl)c2C1 | inactive
40 | COC(C(=O)O)c1ccccc1 (stereo unspecified) | inactive
41 | CCC(C)OC(=O)N1CCCCC1CCO (stereo unspecified) | inactive
42 | CC(C=O)Cc1ccc(C(C)C)cc1 (stereo unspecified) | inactive
43 | CC(C)CCCC(C)CCCC(C)CCCCC(C)CCCC(C)CCCC(C)C (stereo unspecified) | inactive
44 | NC(=O)CCCCC1CCSS1 (stereo unspecified) | inactive
45 | CC(C)[C@H](N)C(=O)OCCOCn1cnc2c(=O)[nH]c(N)nc21 | inactive
46 | c1ccc(CCCc2ccccn2)cc1 | inactive
47 | CCC(C(=O)NC(N)=O)c1ccccc1 (stereo unspecified) | inactive
48 | O=C1CC2(CCCC2)CC(=O)N1 | inactive
49 | CC(C)c1cccc(O)c1 | inactive
50 | O=C(CCOCCOCCOCCOCCC(=O)Nc1c(I)cc(I)c(C(=O)O)c1I)Nc1c(I)cc(I)c(C(=O)O)c1I | inactive
51 | NC(CS)C(=O)O (stereo unspecified) | inactive
52 | CCCCCCCCCCCCI | inactive
53 | Cc1ccc(N)cc1[N+](=O)[O-] | inactive
54 | CC(C)(C)OC(=O)N1C[C@@H](F)C[C@H]1C(=O)O | inactive
55 | Cn1cnc2c(=O)[nH]c(N)nc21 | inactive
56 | Nc1ccn(C2CO[C@H](CO)O2)c(=O)n1 (stereo partly specified) | inactive

Row | SMILES | Potency
57 | COCCOC(=O)CC#N | inactive
58 | CNc1ncnc2nc[nH]c12 | inactive
59 | CCN(CC)S(=O)(=O)c1ccc(C(=O)O)cc1 | inactive
60 | C=CC(=O)OCCCCCC | inactive
61 | CCN(CC)C(=O)c1ccc(O)c(OC)c1 | inactive
62 | c1ccc2cnncc2c1 | inactive
63 | COc1ccc(COC=O)cc1 | inactive
64 | CCCCCCCCN(C)CCCCCCCC | inactive
65 | CC(C)N1C(=O)c2ccccc2C1=O | inactive
66 | Fc1ccccc1-c1ccccc1 | inactive
67 | NC(N)=NS(=O)(=O)c1ccc(N)cc1 | inactive
68 | O=C(O)c1ccccc1-c1ccc(C(F)(F)F)cc1 | inactive
69 | CCCC(C)CO (stereo unspecified) | inactive
70 | CCC(=O)Nc1cccc(N)c1 | inactive
71 | CN(C)N=Nc1ccccc1 | inactive
72 | CC(C)(O)Cc1ccccc1 | inactive
73 | COc1cc(O)cc(O)c1 | inactive
74 | COc1cccc(Br)c1 | inactive

experiment: qHTS assay to identify small molecule antagonists of the TGF-beta/Smad signaling pathway - cell viability counter screen (AID 1346824); conditions: SBE-bla HEK293T viability, CellTiter-Glo luminescence; series mostly up to 76.8 µM; note: nearly all actives have a fitted effect of over 50% in size
How it was run: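 Cytotoxicity counter-screen run in the same wells as the beta-lactamase Smad reporter read: CellTiter-Glo luminescence after 30 min at room temperature. HEK 293T SBE-bla cells had 5 hr compound exposure at 37 C with TGF-beta1 (0.25 ng/mL stock).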

Row | SMILES | outcome
75 | COC(=O)CCCCCCCCC(=O)OC | inactive
76 | C[N+](C)(C)CC[N+]1(C)Cc2c(Cl)c(Cl)c(Cl)c(Cl)c2C1 | inactive
77 | COC(C(=O)O)c1ccccc1 (stereo unspecified) | inactive
78 | CCC(C)OC(=O)N1CCCCC1CCO (stereo unspecified) | inactive
79 | CC(C=O)Cc1ccc(C(C)C)cc1 (stereo unspecified) | inactive
80 | CC(C)CCCC(C)CCCC(C)CCCCC(C)CCCC(C)CCCC(C)C (stereo unspecified) | inactive
81 | NC(=O)CCCCC1CCSS1 (stereo unspecified) | inactive
82 | CC(C)[C@H](N)C(=O)OCCOCn1cnc2c(=O)[nH]c(N)nc21 | inactive
83 | c1ccc(CCCc2ccccn2)cc1 | inactive
84 | CCC(C(=O)NC(N)=O)c1ccccc1 (stereo unspecified) | inactive
85 | O=C1CC2(CCCC2)CC(=O)N1 | inactive
86 | CC(C)c1cccc(O)c1 | inactive
87 | O=C(CCOCCOCCOCCOCCC(=O)Nc1c(I)cc(I)c(C(=O)O)c1I)Nc1c(I)cc(I)c(C(=O)O)c1I | inactive
88 | NC(CS)C(=O)O (stereo unspecified) | inactive
89 | CCCCCCCCCCCCI | inactive
90 | Cc1ccc(N)cc1[N+](=O)[O-] | inactive
91 | CC(C)(C)OC(=O)N1C[C@@H](F)C[C@H]1C(=O)O | inactive
92 | Cn1cnc2c(=O)[nH]c(N)nc21 | inactive
93 | Nc1ccn(C2CO[C@H](CO)O2)c(=O)n1 (stereo partly specified) | inactive

Row | SMILES | outcome
94 | COCCOC(=O)CC#N | inactive
95 | CNc1ncnc2nc[nH]c12 | inactive
96 | CCN(CC)S(=O)(=O)c1ccc(C(=O)O)cc1 | inactive
97 | C=CC(=O)OCCCCCC | inactive
98 | CCN(CC)C(=O)c1ccc(O)c(OC)c1 | inactive
99 | c1ccc2cnncc2c1 | inactive
100 | COc1ccc(COC=O)cc1 | inactive
101 | CCCCCCCCN(C)CCCCCCCC | inactive
102 | CC(C)N1C(=O)c2ccccc2C1=O | inactive
103 | Fc1ccccc1-c1ccccc1 | inactive
104 | NC(N)=NS(=O)(=O)c1ccc(N)cc1 | inactive
105 | O=C(O)c1ccccc1-c1ccc(C(F)(F)F)cc1 | inactive
106 | CCCC(C)CO (stereo unspecified) | inactive
107 | CCC(=O)Nc1cccc(N)c1 | inactive
108 | CN(C)N=Nc1ccccc1 | inactive
109 | CC(C)(O)Cc1ccccc1 | inactive
110 | COc1cc(O)cc(O)c1 | inactive
111 | COc1cccc(Br)c1 | inactive
